Source: PubChem (Broad Institute)
The full list was thinned out, with hits kept by preference.
IDE exosite inh: exo-site inhibitors of human insulin-degrading enzyme | P14735 | purified IDE, FL-6b probe fluorescence polarization; stronger effect = lower value | z-score at 20 µM | 17,000 tested, 6.3% active | AID 1259349;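 active = z-score of -3 or lower, meaning strong loss of probe binding signal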;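 note: His-tagged human IDE residues 42-1019 made in E. coli with 30 nM FL-6b probe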
* = called active by the depositor; ! = not active in a repeat.

SMILES	IDE exosite inh
COC(=O)C[C@@H]1CC[C@H]2[C@@H](COc3ccc(NC(=O)Nc4cccc(C#N)c4)cc3C(=O)N2C)O1	-0.058
COc1ccc(-c2ccccc2[C@H]2[C@@H](C#N)N(C(=O)C3CC3)[C@H]2CO)cc1	3
CCCC#Cc1ccc([C@@H]2[C@H](CO)N3CCCCN(Cc4cccnc4)C[C@@H]23)cc1	0.86
CC(C)CC#Cc1ccc([C@@H]2[C@H]3CN(C(=O)Nc4cc(F)ccc4F)CC(=O)N3[C@H]2CO)cc1	0.91
COc1ccc2c3c([nH]c2c1)[C@H](CO)NCC31CN(C(=O)Nc2c(C)noc2C)C1	1.3
CO[C@H]1CC[C@@H]2CCN(C)C(=O)[C@@H](C)N(C)C(=O)c3cccc(C#N)c3OC[C@H]1O2	1.5
COCC(=O)N1[C@H](C#N)[C@H](c2ccccc2C2=CCCCC2)[C@H]1CO	0.89
CC(=O)N(C[C@@H]1N[C@@H](CO)[C@H]1c1ccc(-c2ccc(F)cc2)cc1)C(C)C	2.3
Cn1cnc(S(=O)(=O)N2CCCCN3[C@H](CO)[C@H](c4ccc(-c5ccccc5)cc4)[C@@H]3C2)c1	1.9
COc1cccc(C#Cc2ccc([C@@H]3[C@@H](CO)N4C(=O)CN(C(=O)Cc5cccnc5)C[C@@H]34)cc2)c1	-1.4
Cc1ccccc1S(=O)(=O)N1CC(=O)N2[C@H](CO)[C@H](c3ccc(C#CCC(C)C)cc3)[C@H]2C1	1.2
CCCNC(=O)N1[C@H](CO)[C@H](c2ccc(/C=C/c3ccccc3)cc2)[C@@H]1C#N	3.5
COCC#Cc1ccc([C@H]2[C@H](CO)N3C(=O)CN(C(=O)C4CCOCC4)C[C@@H]23)cc1	4.5
COc1cccc(S(=O)(=O)N[C@H]2CC[C@@H](CC(=O)NC3Cc4ccccc4C3)O[C@H]2CO)c1	0.91
C[C@@H]1CCCCO[C@H](CN(C)S(=O)(=O)c2cn(C)cn2)[C@H](C)CN([C@@H](C)CO)C(=O)c2cc(NC(=O)Nc3cccc4ccccc34)ccc2O1	-1.7
CN1C(=O)c2cc(NC(=O)Cc3cccs3)ccc2OC[C@H]2O[C@H](CC(=O)N[C@H]3CCN(Cc4ccccc4)C3)CC[C@@H]21	0.65
Cc1cccc(-c2ccc([C@H]3[C@H](CO)N4CCCCN(Cc5cncnc5)C[C@@H]34)cc2)c1	-7.4*
COc1cccc(-c2ccc([C@@H]3[C@H](C#N)N(C(=O)c4ccccn4)[C@H]3CO)cc2)c1	-0.56
C[C@@H]1CN([C@H](C)CO)C(=O)c2cc(NC(=O)Nc3cccc4ccccc34)ccc2O[C@@H](C)CCCCO[C@@H]1CN(C)S(=O)(=O)c1cn(C)cn1	-7.1*
O=C(Cc1ccccc1)N1CC(=O)N2[C@H](CO)[C@@H](c3ccc(C#CCc4ccccc4)cc3)[C@H]2C1	2.1
OC[C@H]1[C@@H](c2ccc(C#Cc3ccccc3)cc2)[C@@H]2CN(Cc3cncnc3)CCCCN12	-16*
COc1ccccc1S(=O)(=O)N1[C@@H]2CNC[C@H]1C2c1ccc(/C=C/c2ccccc2)cc1 (some centres not stated)	-5.2*!
Cc1cccc(S(=O)(=O)N2C[C@@H]3[C@H](c4ccccc42)[C@H](CO)N3CC2CCCC2)c1	2.4
COC(=O)c1ccc(CN2CC(=O)N3[C@H](CO)[C@H](c4ccc(Br)cc4)[C@@H]3C2)cc1	-0.79
COc1cccc(C#Cc2ccc([C@H]3[C@@H](CO)N(C(=O)C4CCOCC4)[C@H]3C#N)cc2)c1	-5.1*
SMILES	IDE exosite inh
COc1ccccc1-c1ccc([C@@H]2[C@@H](C#N)N(C(=O)C3CCOCC3)[C@H]2CO)cc1	-9.8*
O=C(c1ccncc1)N1CC(=O)N2[C@H](CO)[C@@H](c3ccc(/C=C/c4ccccc4)cc3)[C@@H]2C1	-1
COc1ccc(-c2ccc([C@@H]3[C@@H](CO)N4C(=O)CN(C(=O)C5CCOCC5)C[C@@H]34)cc2)cc1	0.12
OC[C@H]1[C@@H](c2ccc(-c3ccccc3F)cc2)[C@H]2CN(Cc3cncnc3)CCCCN21	-3.2*
COc1ccc2c3c([nH]c2c1)[C@H](CO)N(Cc1ccccn1)CC31CN(C(=O)CC2CC2)C1	-0.017
COCC(=O)N1CC(=O)N2[C@H](CO)[C@H](c3ccc(C#Cc4cccc(OC)c4)cc3)[C@H]2C1	-6.6*
C/C=C/c1ccc([C@H]2[C@H](CO)N(C(C)=O)[C@H]2CN(C)C(=O)c2ccccn2)cc1	4.2
CCCC(=O)Nc1ccc2c(c1)OC[C@@H](C)N(C(=O)c1cccnc1)C[C@@H](C)[C@H](OC)CN(C)C2=O	0.24
CC(C)NC(=O)N1[C@@H]2CNC[C@H]1C2c1ccc(-c2cccc(C#N)c2)cc1 (some centres not stated)	3.9
O=C(c1cccnc1)N1CCCCN2[C@H](C1)[C@@H](c1ccc(C#Cc3cccnc3)cc1)[C@@H]2CO	1.9
CCCNC(=O)N1[C@@H](CO)[C@@H](c2ccc(-c3ccccc3)cc2)[C@@H]1CNC(C)=O	0.87
Cc1cccc(-c2ccc([C@@H]3[C@@H](CO)N4C(=O)CN(C(=O)c5cnccn5)C[C@H]34)cc2)c1	-7.1*
O=C(c1cccnc1)N1CCCCN2[C@H](CO)[C@@H](c3ccc(C#Cc4ccccn4)cc3)[C@@H]2C1	-2.6
COc1ccc2c3c([nH]c2c1)[C@@H](CO)N(Cc1ccccc1Cl)CC31CN(C(=O)C2CC2)C1	-3
CCC(=O)N1CC(=O)N2[C@H](CO)[C@H](c3ccc(C#Cc4cccnc4)cc3)[C@@H]2C1	2
Cc1ccccc1-c1ccc(C2[C@@H]3CN(C(=O)Nc4ccc(F)cc4)C[C@H]2N3)cc1 (some centres not stated)	-11*
CCc1cnc(N2[C@H](C#N)[C@@H](c3ccc(-c4cccc(F)c4)cc3)[C@H]2CO)s1	-2.8
COCC(=O)N1CC(=O)N2[C@@H](CO)[C@@H](c3ccc(-c4ccccc4F)cc3)[C@@H]2C1	-1.1
N#C[C@H]1[C@@H](c2ccccc2C2=CCCC2)[C@@H](CO)N1S(=O)(=O)c1ccccc1	5.1
CN(C)C(=O)c1cccc(-c2ccc([C@H]3[C@H](CO)N4C(=O)CN(C(=O)CC5CC5)C[C@@H]34)cc2)c1	2.1
COCC(=O)NC[C@H]1N[C@H](CO)[C@H]1c1ccc(-c2ccccc2F)cc1	-3.3*
O=C(C[C@H]1CC[C@H]2NC[C@H](O)COC[C@@H]2O1)NCCN1CCCCC1	1.1
COc1ccc(-c2ccc([C@@H]3[C@H]4CN(C(=O)C5CC5)CC(=O)N4[C@H]3CO)cc2)cc1	-2.4
COc1ccccc1C#Cc1ccc([C@H]2[C@@H](CO)N3CCCCN(CCC(F)(F)F)C[C@H]23)cc1	-12*
Cc1cccc(-c2ccc([C@@H]3[C@@H](CO)N4C(=O)CN(C(=O)NC5CCCCC5)C[C@@H]34)cc2)c1	-17*
SMILES	IDE exosite inh
O=C(c1ccccc1)N1CC(=O)N2[C@H](CO)[C@@H](c3ccc(C#Cc4ccccc4)cc3)[C@@H]2C1	-0.2
O=C(c1cccc(F)c1)N1CCCCN2[C@H](C1)[C@H](c1ccc(/C=C/c3ccccc3)cc1)[C@@H]2CO	0.48
COc1ccccc1S(=O)(=O)N1CC[C@@H]2[C@H]1c1cc(-c3ccc(C#N)cc3)ccc1N[C@@H]2CO	1.1
C/C=C/c1ccc([C@@H]2[C@@H](CO)N(C(=O)C3CC3)[C@H]2CN(C)C(=O)CC)cc1	1.8
CC[C@H]1C/C=C\C[C@H](c2ccc(OC)cc2OC)NC(=O)[C@H](C)CC(=O)N1	1.3
CCC(=O)N1CC(=O)N2[C@H](C1)[C@@H](c1ccc(C#Cc3cccnc3)cc1)[C@@H]2CO	-1
O=C(CN1CCOCC1)N1CCCCN2[C@H](CO)[C@@H](c3ccc(-c4ccccc4)cc3)[C@H]2C1	3.6
